Measured values reported in the supplement of paper PMC12669032.

Test system: Roseburia intestinalis
Experiment: growth AUC relative to DMSO control (median of replicates) (fraction); higher = more growth (less inhibition), active = hit call of the paper
Conditions: 20 µM; 24 h;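 active = AUC reduced over 20% with Padj below 0.05 in at least 2 of 3 replicates; inactive = otherwise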
Method in brief: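 Gut bacteria were grown singly in mGAM at 37 °C without oxygen, from OD600 0.05, alongside 20 µM compound in 1% DMSO, and OD600 was read each hour for 24 h. Area under the growth curve was normalised to the median of solvent-only wells per plate, or to row and column medians on the industrial chemical plate. The minimum OD was set to 0 beforehand, and the reported value is the median of three biological replicates grown on separate days.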

SMILES | growth AUC
COC(=O)COc1cc(Cl)c(Cl)cc1Cl | 0.996 (inactive)
Clc1ccc(C2(Cn3cncn3)CC(Br)CO2)c(Cl)c1 (configuration not stated) | 0.99 (inactive)
CC(C)OC(=O)Nc1ccccc1 | 1.06 (inactive)
CCN(CC)N=O | 1 (inactive)
CCCN(CC1CC1)c1c([N+](=O)[O-])cc(C(F)(F)F)cc1[N+](=O)[O-] | 1.06 (inactive)
ClC(Cl)=C(c1ccc(Cl)cc1)c1ccc(Cl)cc1 | 0.945 (inactive)
CC1CCCCC1NC(=O)Nc1ccccc1 (mixture of isomers) | 0.985 (inactive)
Oc1cccc2cccnc12 | 1 (inactive)
C[Si](Cn1cncn1)(c1ccc(F)cc1)c1ccc(F)cc1 | 0.853 (inactive)
CC(C)(COCc1cccc(Oc2ccccc2)c1)c1ccc(OC(F)(F)Br)cc1 | 1.05 (inactive)
Cc1cc(Cl)ccc1O[C@H](C)C(=O)O | 0.898 (inactive)
COC(=O)NS(=O)(=O)c1ccc(N)cc1 | 0.929 (inactive)
O=C(O)c1ccccc1C(=O)Nc1cccc2ccccc12 | 0.993 (inactive)
CC(=O)O.CC(=O)O.CC(=O)O.NC(N)=NCCCCCCCCNCCCCCCCCN=C(N)N | 0.029 (active)
O=C(NC(=O)c1c(F)cccc1F)Nc1cc(Cl)c(OC(F)(F)C(F)C(F)(F)F)cc1Cl (configuration not stated) | 1.02 (inactive)
CCc1cccc(CC)c1N(COC)C(=O)CCl | 0.988 (inactive)
CNC(=O)/C=C(\C)OP(=O)(OC)OC | 1.07 (inactive)
